Laboratory results as given in the supplement of paper PMC12636033.
± gives the standard deviation of the averaged measurements. In all, about 33,000 sequences were measured (“E-score (rank enrichment, -0.5 to 0.5)”: median about -0.0075, highest 2% from about 0.23 on). This excerpt belongs to a sample that is enriched for the highest values.

test system: WT Max(13-93) synthetic (M65Nle); assay: PBM 8-mer E-score (E-score (rank enrichment, -0.5 to 0.5)); higher = stronger preferential binding
Protocol: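 Protein binding microarray (universal PBM chip covering all 10-mers in fixed probe flanks) with chemically synthesized human Max(13-93) bHLH-LZ analogs (not full-length Max) bearing noncanonical residues (hArg, Tha, Aib, Nle at 65) and aromatic Cys staples. Read-out per 8-mer (and its reverse complement): E-score (rank-based enrichment, -0.5 to 0.5) and Z-score of median probe intensity.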

Sequence | PBM 8-mer E-score
GATGACAA | 0.147 ± 0.014
TGTACACA | 0.159 ± 0.071
GTCAAGAA | 0.12 ± 0.082
CCATAACG | -0.0417 ± 0.027
CGATAACG | -0.0133 ± 0.18
AATATTAG | 0.152 ± 0.15
AGTCGGTC | -0.181 ± 0.0094
GGCATGCA | 0.0781 ± 0.042
GCCCCGAC | -0.0997 ± 0.092
ACTAGTAT | 0.184 ± 0.02
GATGCGTA | 0.0564 ± 0.052
ATTAATAG | 0.263 ± 0.1
AATTAATG | 0.166 ± 0.16
AAGCATCC | 0.0408 ± 0.066
AGTGCCCC | -0.0153 ± 0.009
ACAGGTTA | 0.0367 ± 0.075
ATAAATAT | 0.267 ± 0.0039
ATATTGAA | 0.114 ± 0.03
AATATAAT | 0.156 ± 0.023
AGTAACCA | 0.0556 ± 0.031
CCGTGGAG | -0.163 ± 0.06
ACTCGTTA | -0.0291 ± 0.015
AGGAGCAA | -0.034 ± 0.032
ATAGACGG | 0.103 ± 0.018
CACCTAAC | -0.189 ± 0.12

Sequence | PBM 8-mer E-score
ACATGTAC | 0.29 ± 0.009
CAATGGTA | 0.15 ± 0.041
ACCGCTAG | -0.0126 ± 0.12
ACATCTCA | 0.146 ± 0.089
ATTAAAGC | 0.133 ± 0.061
CGCGTGTC | 0.232 ± 0.011
AAAATAGG | 0.031 ± 0.16
AATTCCCA | 0.282 ± 0.0091
ATGACAAA | 0.261 ± 0.11
ATTCCGGC | -0.2339 ± 0.0017
TTACTAAA | 0.109 ± 0.064
GCGTCGAA | 0.00213 ± 0.017
ACCATGTG | 0.442 ± 0.0045
AAACACAG | 0.153 ± 0.053
CATTATCG | -0.0926 ± 0.0027
CTCAAGAA | 0.026 ± 0.0068
AAACCCAT | 0.236 ± 0.013
CTGTGGAC | 0.0601 ± 0.14
ACAACGTG | 0.255 ± 0.089
CCAGGAGC | -0.312 ± 0.0027
ATGATGAG | 0.0781 ± 0.012
AGATGTGC | 0.0526 ± 0.076
AGCATGCT | 0.165 ± 0.028
ACCTATCT | 0.211 ± 0.065
AACGCGGC | -0.0617 ± 0.052

Sequence | PBM 8-mer E-score
ACTTGGCA | 0.0244 ± 0.14
AACAAGTA | 0.0942 ± 0.0044
ACGAACCG | -0.0438 ± 0.041
AATCATGT | 0.235 ± 0.066
ACCCCCCG | -0.2 ± 0.1
TAACATAA | 0.244 ± 0.0065
TATGTCAA | 0.287 ± 0.054
CGCGGGGA | -0.172 ± 0.12
AATGCACA | 0.128 ± 0.055
TAATATAA | 0.183 ± 0.014
ACTGCAAT | -0.0126 ± 0.077
GCGTGGAA | 0.179 ± 0.049
GAATAGGC | 0.113 ± 0.015
AATGCTGG | 0.0745 ± 0.034
GTAGAGAC | -0.0752 ± 0.086
GAGCTGGA | -0.13 ± 0.0049
AGTGGCAT | 0.077 ± 0.041
AACATAAG | 0.097 ± 0.013
CATGTGGG | 0.257 ± 0.075
AATGGCAT | 0.16 ± 0.14
TCCCGGGA | -0.251 ± 0.0053
ACATACGA | 0.237 ± 0.015
CCAACCCC | -0.0495 ± 0.05
AACGTGAG | 0.132 ± 0.048
CCACTTAG | 0.00666 ± 0.08

Sequence | PBM 8-mer E-score
ATAATTAG | 0.237 ± 0.16
ATCGTCTG | -0.0768 ± 0.04
CACATTTA | 0.143 ± 0.021
ATGCAGGG | 0.0122 ± 0.03
GCATGTCA | 0.208 ± 0.011
CATGTATC | 0.185 ± 0.028
AGCATGCA | 0.335 ± 0.016
CCTTCTCA | 0.0588 ± 0.1
CTTAATGA | 0.0202 ± 0.07
CAATCTCA | 8e-05 ± 0.15
ATTTTGTG | 0.145 ± 0.021
ATCACATC | 0.065 ± 0.073
CATGCACA | 0.353 ± 0.0061
TTCATAAA | 0.0506 ± 0.062
CCTGGCCC | -0.288 ± 0.052
CTATGACA | 0.0275 ± 0.077
ATATAGTC | 0.107 ± 0.0014
ATTAGACG | 0.136 ± 0.028
GAAAAATA | 0.198 ± 0.08
ACCTGGGC | -0.318 ± 0.086
GGTTTAAA | 0.233 ± 0.043
TATCATGA | 0.272 ± 0.0036
CTAAAGCA | 0.0761 ± 0.037
ATTAAGTA | 0.259 ± 0.051
CTGTAAAA | 0.0812 ± 0.032

Sequence | PBM 8-mer E-score
GATGTGGA | 0.152 ± 0.011
AGCAAACC | 0.102 ± 0.14
AGGGTTCG | 0.0226 ± 0.091
AGATGTGA | 0.16 ± 0.038
AATAATAA | 0.242 ± 0.013
CTTGTTGC | 0.124 ± 0.046
AAACTATA | 0.144 ± 0.062
CACCCTCC | 0.202 ± 0.054
CAGGGGTC | -0.0985 ± 0.052
CAATGACA | 0.184 ± 0.075
GCCTTGCC | -0.201 ± 0.024
ATACAAAA | 0.265 ± 0.02
GGCTGCCC | -0.212 ± 0.043
AATGTGGA | 0.0921 ± 0.085
ATGCGCAT | 0.285 ± 0.06
GGGCCATA | 0.00373 ± 0.018
CAAACAGC | 0.244 ± 0.0038
GACAACCC | 0.0334 ± 0.15
ATGCATTA | 0.265 ± 0.055
GACGTGAC | -0.0117 ± 0.088
ATAGTCAG | 0.0518 ± 0.079
ATGTGAAA | 0.271 ± 0.12
GACATGGA | -0.0676 ± 0.069
ATGCGATG | 0.054 ± 0.083
AATGTGCG | 0.115 ± 0.0056

Sequence | PBM 8-mer E-score
AATACCAG | -0.0097 ± 0.088
GAGCATAC | 0.00326 ± 0.079
CATGGAAC | 0.0484 ± 0.039
AAGTCCGC | -0.204 ± 0.041
GTCGCATA | 0.127 ± 0.004
ACATGCGA | 0.141 ± 0.025
ATGTGTAA | 0.236 ± 0.0034
AAACTCAG | -0.0399 ± 0.035
ATAACGTC | 0.136 ± 0.042
CACTTCTC | 0.0461 ± 0.0024
CGTACCAG | -0.0661 ± 0.0056
AGAGTACG | -0.124 ± 0.0062
AGCAAGCC | -0.152 ± 0.033
TCTGAAGA | -0.204 ± 0.095
AAATTATG | 0.127 ± 0.011
CATAACAA | 0.251 ± 0.042
ACGCGCGG | 0.118 ± 0.018
AATGCGCC | -0.0607 ± 0.1
ACATGTGA | 0.389 ± 0.00049
CACGTGAC | 0.4879 ± 0.0015
GTATTGAA | 0.119 ± 0.057
GGTGTAAC | -0.0257 ± 0.043
CATTTATA | 0.192 ± 0.047
GATACCAA | -0.0524 ± 0.022
ACCGTGTC | -0.0348 ± 0.1

Sequence | PBM 8-mer E-score
ACCCAATG | -0.141 ± 0.067
AATGCTTA | 0.194 ± 0.036
ACTGATGC | -0.0431 ± 0.041
ATGATTAA | 0.0011 ± 0.15
ATCAACAT | 0.24 ± 0.013
CGGAACAC | -0.0883 ± 0.0097
AGCTCGAT | -0.0955 ± 0.12
GTCATAAC | 0.0805 ± 0.074
AACGATCC | -0.124 ± 0.023
GAGCATAA | 0.0772 ± 0.044
ATGTGCGC | 0.1696 ± 0.00066
CCACGTTA | 0.3 ± 0.019
TTACAAAA | 0.225 ± 0.024
CACGCGCG | 0.224 ± 0.034
CCGCCCGG | -0.265 ± 0.039
CCTCACAC | -0.0382 ± 0.027
TATATTAA | 0.213 ± 0.011
CTACAAAA | 0.0614 ± 0.0036
GGAGCTTA | -0.168 ± 0.098
GCATGCGA | 0.238 ± 0.0068
CTACGTCC | -0.0109 ± 0.12
CGCGGTTA | -0.0113 ± 0.021
